Activity calls are given as the source filed them. How the source made its calls: active means hit-call score of the fitted dose curve at least 0.9, where 1 is the maximum; inactive means score below 0.9.
Assays:
Conditions in all cases: mRNA level, 48 h; actives raise or lower the signal
[1] = read-out: Ezrin (EZR), EZR (gene 7430); assay: LTEA_HepaRG_EZR: Life Technologies and Expression Analysis (LTEA) Assay for Ezrin (EZR) using HepaRG (AID 2283491)
Summary of the method: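 EZR transcript levels came from Fluidigm qRT-PCR and were normalized to three housekeeping genes after 48 h chemical exposure of HepaRG cells. Dosing used an 8-point half-log series with a 100 uM top concentration in 0.5% DMSO, tested in duplicate; both directions were fitted versus vehicle.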

[2] = read-out: Cytochrome P450 3A7 (Homo sapiens) (UniProt P24462); assay: LTEA_HepaRG_CYP3A7: Life Technologies and Expression Analysis (LTEA) Assay for CYP3A7 using HepaRG (AID 2283492)
Summary of the method: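 qRT-PCR of CYP3A7 in HepaRG lysates after 48 h treatment; concentration-response (8 points, max 100 uM) analysed bidirectionally relative to 0.5% DMSO controls.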

CYP3A5 (gene 1577) = assay: LTEA_HepaRG_CYP3A5: Life Technologies and Expression Analysis (LTEA) Assay for CYP3A5 using HepaRG (AID 2283493)
Summary of the method: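 mRNA levels were quantified by qRT-PCR on Fluidigm arrays and normalized to three housekeeping genes. Differentiated HepaRG cells received 48 h exposure (top 100 uM, half-log steps, 0.5% DMSO vehicle, duplicate); bidirectional fitting versus DMSO.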

[3] = read-out: Cytochrome P450 4A22 (Homo sapiens) (UniProt Q5TCH4); assay: LTEA_HepaRG_CYP4A22: Life Technologies and Expression Analysis (LTEA) Assay for Cytochrome P450 4A22 (CYP4A22) using HepaRG (AID 2283495)
Summary of the method: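 Concentration-response (8 points, max 100 uM, 0.5% DMSO) in human HepaRG liver cells after 48 h exposure. CYP4A22 mRNA by TaqMan qRT-PCR with housekeeping-gene normalization.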

[4] = read-out: Cytochrome P450 7A1 (Homo sapiens) (UniProt P22680); assay: LTEA_HepaRG_CYP7A1: Life Technologies and Expression Analysis (LTEA) Assay for Cytochrome P450 7A1 (CYP7A1) using HepaRG (AID 2283496)
Summary of the method: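 HepaRG, 48 h exposure, 8-pt half-log series from 100 uM, 0.5% DMSO vehicle, duplicates. Readout: TaqMan qRT-PCR mRNA vs three housekeeping genes; bidirectional curve fit against DMSO baseline.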

[5] = read-out: Glutathione S-Transferase (GSTA2), GSTA2 (gene 2939); assay: LTEA_HepaRG_GSTA2: Life Technologies and Expression Analysis (LTEA) Assay for Glutathione S-Transferase (GSTA2) using HepaRG (AID 2283497)
Summary of the method: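 Oxidative-stress marker GSTA2 is quantified by TaqMan qRT-PCR in HepaRG cultures treated 48 h across an eight-point range to 100 uM. Expression is normalized to endogenous controls and compared with 0.5% DMSO vehicle.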

[6] = read-out: Glutamate-cysteine ligase catalytic (GCLC), GCLC (gene 2729); assay: LTEA_HepaRG_GCLC: Life Technologies and Expression Analysis (LTEA) Assay for Glutamate-cysteine ligase catalytic (GCLC) using HepaRG (AID 2283498)
Summary of the method: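 Oxidative-stress marker GCLC is measured as mRNA change in human HepaRG liver cells after 48 h chemical treatment in 0.5% DMSO, eight concentrations from 100 uM. Activity is fitted bidirectionally against vehicle.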

[7] = read-out: growth arrest and DNA damage 45 (GADD45G), GADD45G (gene 10912); assay: LTEA_HepaRG_GADD45G: Life Technologies and Expression Analysis (LTEA) Assay for growth arrest and DNA damage 45 (GADD45G) using HepaRG (AID 2283499)
Summary of the method: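 Concentration-response in HepaRG: 48 h dosing, 0.5% DMSO, highest level 100 uM. GADD45G expression by qRT-PCR, normalised to endogenous controls; bidirectional fit to DMSO.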

[8] = read-out: Glutamate-cysteine ligase regulatory (GCLM), GCLM (gene 2730); assay: LTEA_HepaRG_GCLM: Life Technologies and Expression Analysis (LTEA) Assay for Glutamate-cysteine ligase regulatory (GCLM) using HepaRG (AID 2283500)
Summary of the method: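 GCLM expression quantified by qRT-PCR, normalized to three housekeeping genes, after 48 h chemical treatment of HepaRG cells in duplicate at 8 concentrations (top 100 uM, half-log steps, 0.5% DMSO). Changes fitted both directions against vehicle.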

[9] = read-out: Glutathione S-transferase M3 (GSTM3), GSTM3 (gene 2947); assay: LTEA_HepaRG_GSTM3: Life Technologies and Expression Analysis (LTEA) Assay for Glutathione S-transferase M3 (GSTM3) using HepaRG (AID 2283501)
Summary of the method: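 Expression of GSTM3 is determined by qRT-PCR in human liver HepaRG cells treated 48 h with an 8-point half-log range from 100 uM in 0.5% DMSO.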

[10] = read-out: Heat shock 70 kDa protein 1 (HSPA1A), gene 3303; assay: LTEA_HepaRG_HSPA1A: Life Technologies and Expression Analysis (LTEA) Assay for Heat shock 70 kDa protein 1 (HSPA1A) using HepaRG (AID 2283502)
Summary of the method: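 HSPA1A expression measured by qRT-PCR with ACTB/GAPDH/POLR2A normalization; curves fitted in both directions relative to DMSO vehicle. Exposure: 48 h in HepaRG cells, duplicate 8-point half-log series from 100 uM, 0.5% DMSO, serum-free induction medium.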

[11] = read-out: Hypoxia-inducible factor 1-alpha (Homo sapiens) (UniProt Q16665); assay: LTEA_HepaRG_HIF1A: Life Technologies and Expression Analysis (LTEA) Assay for Hypoxia-inducible factor 1 (HIF1A) Trancription factor using HepaRG (AID 2283503)
Summary of the method: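 HIF1A transcript level read by qRT-PCR (ACTB, GAPDH, POLR2A normalization) after 48 h chemical exposure of HepaRG cultures. Eight half-log concentrations, top 100 uM, 0.5% DMSO vehicle, duplicates; bidirectional curve fit against DMSO baseline.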

[12] = read-out: 3-Hydroxy-3-Methylglutaryl-CoA Synthase 2 (HMGCS2), HMGCS2 (gene 3158); assay: LTEA_HepaRG_HMGCS2: Life Technologies and Expression Analysis (LTEA) Assay for 3-Hydroxy-3-Methylglutaryl-CoA Synthase 2 (HMGCS2) using HepaRG (AID 2283504)
Summary of the method: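 This steatosis marker was read as HMGCS2 mRNA change in HepaRG cells treated 48 h with up to 100 uM chemical. Normalisation used housekeeping genes; activity in either direction was fitted relative to 0.5% DMSO vehicle.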

HGF (gene 3082) = assay: LTEA_HepaRG_HGF: Life Technologies and Expression Analysis (LTEA) Assay for Hepatocyte Growth Facto (HGF) using HepaRG (AID 2283505)
Summary of the method: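 Using HepaRG monolayers kept in 0.5% DMSO, chemicals were tested in duplicate over eight half-log concentrations from 100 uM for 48 h. Endpoint: HGF mRNA change relative to DMSO, normalized to ACTB/GAPDH/POLR2A.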

[13] = read-out: Insulin Like Growth Factor 1 (IGF1), IGF1 (gene 3479); assay: LTEA_HepaRG_IGF1: Life Technologies and Expression Analysis (LTEA) Assay for Insulin Like Growth Factor 1 (IGF1) using HepaRG (AID 2283506)
Summary of the method: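 Expression measured by TaqMan qRT-PCR on a Fluidigm array, with three housekeeping genes for normalisation, after 48 h treatment of HepaRG cells. Top concentration 100 uM with half-log steps, 0.5% DMSO vehicle, bidirectional fit.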

[14] = read-out: Intercellular Adhesion Molecule 1 (ICAM1), ICAM1 (gene 3383); assay: LTEA_HepaRG_ICAM1: Life Technologies and Expression Analysis (LTEA) Assay for Intercellular Adhesion Molecule 1 (ICAM1) using HepaRG (AID 2283507)
Summary of the method: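 Using the human liver line HepaRG, compounds are tested in duplicate over 48 h at concentrations up to 100 uM. Expression is determined by TaqMan qRT-PCR, normalized to endogenous controls, and analysed relative to 0.5% DMSO vehicle.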

[15] = read-out: Insulin-like growth factor-binding protein 1 (IGFBP1), IGFBP1 (gene 3484); assay: LTEA_HepaRG_IGFBP1: Life Technologies and Expression Analysis (LTEA) Assay for Insulin-like growth factor-binding protein 1 (IGFBP1) using HepaRG (AID 2283508)
Summary of the method: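 HepaRG, 48 h, 8 conc. (max 100 uM, half-log), duplicates, 0.5% DMSO. Readout: TaqMan qRT-PCR, ACTB/GAPDH/POLR2A normalisation. Fit: bidirectional vs DMSO.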

[16] = read-out: Interleukin 6 (IL6), IL6 (gene 3569); assay: LTEA_HepaRG_IL6: Life Technologies and Expression Analysis (LTEA) Assay for Interleukin 6 (IL6) using HepaRG (AID 2283509)
Summary of the method: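 Changes in IL6 mRNA, up or down relative to 0.5% DMSO controls, were derived from concentration-response curves in human HepaRG cells treated for 48 h at up to 100 uM, with ACTB, GAPDH and POLR2A as normalizers.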

[17] = read-out: Interleukin 6 Receptor (IL6R), IL6R (gene 3570); assay: LTEA_HepaRG_IL6R: Life Technologies and Expression Analysis (LTEA) Assay for Interleukin 6 Receptor (IL6R) using HepaRG (AID 2283510)
Summary of the method: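 IL6R transcript level by qRT-PCR after 48 h chemical exposure (8-point, half-log, max 100 uM, 0.5% DMSO vehicle) of HepaRG cells in serum-free induction medium. Normalized to three housekeeping genes; curves fitted in both directions relative to DMSO.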

Sequence of Hypoxia-inducible factor 1-alpha (Homo sapiens) (Q16665 whole entry, looked up): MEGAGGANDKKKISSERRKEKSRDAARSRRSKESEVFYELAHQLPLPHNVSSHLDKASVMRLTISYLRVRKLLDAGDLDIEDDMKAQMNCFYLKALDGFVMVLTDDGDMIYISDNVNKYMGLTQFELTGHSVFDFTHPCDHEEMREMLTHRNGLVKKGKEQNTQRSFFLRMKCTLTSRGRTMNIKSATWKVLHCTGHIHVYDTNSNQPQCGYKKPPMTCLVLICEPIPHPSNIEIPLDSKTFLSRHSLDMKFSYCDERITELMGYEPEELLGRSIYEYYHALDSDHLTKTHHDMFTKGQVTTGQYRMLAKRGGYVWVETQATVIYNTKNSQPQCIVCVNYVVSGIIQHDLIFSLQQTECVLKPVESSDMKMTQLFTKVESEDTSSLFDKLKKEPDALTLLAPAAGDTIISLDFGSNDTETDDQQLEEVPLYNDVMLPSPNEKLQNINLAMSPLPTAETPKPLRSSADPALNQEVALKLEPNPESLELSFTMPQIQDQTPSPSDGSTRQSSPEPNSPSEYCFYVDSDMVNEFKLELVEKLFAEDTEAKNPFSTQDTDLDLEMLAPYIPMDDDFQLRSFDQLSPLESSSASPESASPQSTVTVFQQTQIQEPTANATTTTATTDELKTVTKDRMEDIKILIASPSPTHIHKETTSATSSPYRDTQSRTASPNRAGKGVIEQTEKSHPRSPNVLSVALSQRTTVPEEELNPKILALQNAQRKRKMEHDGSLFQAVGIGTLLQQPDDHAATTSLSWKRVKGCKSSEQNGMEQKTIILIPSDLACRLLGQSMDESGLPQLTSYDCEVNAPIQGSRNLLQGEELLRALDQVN
Sequence of Cytochrome P450 3A7 (Homo sapiens) (P24462 whole entry, looked up): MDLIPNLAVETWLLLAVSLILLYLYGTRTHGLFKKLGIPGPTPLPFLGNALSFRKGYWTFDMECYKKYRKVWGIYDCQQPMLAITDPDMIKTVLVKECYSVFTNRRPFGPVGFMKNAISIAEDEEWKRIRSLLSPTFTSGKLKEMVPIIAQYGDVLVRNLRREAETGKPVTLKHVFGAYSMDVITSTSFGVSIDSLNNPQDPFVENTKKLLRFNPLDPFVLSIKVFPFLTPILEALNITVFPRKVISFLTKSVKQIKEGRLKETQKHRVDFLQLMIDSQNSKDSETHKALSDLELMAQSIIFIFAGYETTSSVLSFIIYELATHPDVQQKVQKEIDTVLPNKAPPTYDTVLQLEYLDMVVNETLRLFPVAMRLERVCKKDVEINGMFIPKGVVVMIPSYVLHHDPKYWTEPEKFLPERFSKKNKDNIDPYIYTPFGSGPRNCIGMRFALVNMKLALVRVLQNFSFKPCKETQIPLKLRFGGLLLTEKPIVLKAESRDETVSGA

CCCCN(CCCC)N=O
outcome [1]: inactive | outcome [2]: inactive | outcome (CYP3A5 (gene 1577)): inactive | outcome [3]: inactive | outcome [4]: inactive | outcome [5]: inactive | outcome [6]: inactive | outcome [7]: inactive | outcome [8]: inactive | outcome [9]: inactive | outcome [10]: inactive | outcome [11]: inactive | outcome [12]: inactive | outcome (HGF (gene 3082)): inactive | outcome [13]: inactive | outcome [14]: inactive | outcome [15]: inactive | outcome [16]: inactive | outcome [17]: inactive

c1cc2c3c(cccc3c1)CC2
outcome [1]: inactive | outcome [2]: inactive | outcome (CYP3A5 (gene 1577)): inactive | outcome [3]: inactive | outcome [4]: inactive | outcome [5]: inactive | outcome [6]: inactive | outcome [7]: inactive | outcome [8]: inactive | outcome [9]: inactive | outcome [10]: inactive | outcome [11]: inactive | outcome [12]: inactive | outcome (HGF (gene 3082)): inactive | outcome [13]: inactive | outcome [14]: inactive | outcome [15]: inactive | outcome [16]: inactive | outcome [17]: inactive

O=[N+]([O-])c1ccccc1
outcome [1]: inactive | outcome [2]: inactive | outcome (CYP3A5 (gene 1577)): inactive | outcome [5]: inactive | outcome [6]: inactive | outcome [7]: inactive | outcome [8]: inactive | outcome [9]: inactive | outcome [10]: inactive | outcome [11]: inactive | outcome [12]: inactive | outcome (HGF (gene 3082)): inactive | outcome [13]: inactive | outcome [14]: inactive | outcome [15]: inactive | outcome [16]: inactive | outcome [17]: inactive

Cc1ccc(O)cc1C
outcome [1]: inactive | outcome [5]: inactive | outcome [6]: inactive | outcome [7]: inactive | outcome [8]: inactive | outcome [9]: inactive | outcome [10]: inactive | outcome [11]: inactive | outcome [12]: inactive | outcome [13]: inactive | outcome [14]: inactive | outcome [15]: inactive | outcome [16]: inactive | outcome [17]: inactive

c1ccc2c(c1)Nc1ccccc1S2
outcome [1]: inactive | outcome [2]: inactive | outcome (CYP3A5 (gene 1577)): inactive | outcome [3]: inactive | AC50 [4]: 20.2 µM (active) | outcome [5]: inactive | outcome [6]: inactive | outcome [7]: inactive | outcome [8]: inactive | outcome [9]: inactive | outcome [10]: inactive | outcome [11]: inactive | outcome [12]: inactive | outcome (HGF (gene 3082)): inactive | AC50 [13]: 50 µM (active) | outcome [14]: inactive | outcome [15]: inactive | outcome [16]: inactive | outcome [17]: inactive

CCC1(c2ccccc2)C(=O)N=C(O)NC1=O (configuration not stated)
outcome [1]: inactive | AC50 [2]: 41.3 µM (active) | outcome (CYP3A5 (gene 1577)): inactive | outcome [3]: inactive | outcome [4]: inactive | outcome [5]: inactive | outcome [6]: inactive | outcome [7]: inactive | outcome [8]: inactive | outcome [9]: inactive | outcome [10]: inactive | outcome [11]: inactive | outcome [12]: inactive | outcome (HGF (gene 3082)): inactive | outcome [13]: inactive | outcome [14]: inactive | outcome [15]: inactive | outcome [16]: inactive | outcome [17]: inactive
